The results in this text go back to PubChem BioAssay (NCI).

This is part of a sample that, as a whole, favours compounds with a hit. Of some 83,000 tested, about 20% had one in any assay.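 The endpoint reported here, percent growth, reads 100 for growth as untreated, 0 for no net growth and -100 for all cells dead.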 Calls of active or inactive are those of the source. Rule for the calls: active = growth percent below 10; inactive = the rest.

The assay has as its system OVCAR-4 ovarian. Nature of the assay: NCI-60 one-dose screen, 48 h (100 = growth as untreated, 0 = no growth, -100 = all killed). Particulars: 10 µM unless noted.
In the case of `CCOC(=O)c1c(C)[nH]c2ccc(O)cc12`, the growth was 107% (inactive).

With `CCC1CCCCN1C(=S)N/N=C(\C)c1ccccn1` (stereo not given), the growth is -50.2% (active).

For the compound `CC(/C=N/NC(N)=S)Cc1ccc(C(C)C)cc1` (stereo not given), the growth was 29.8% (inactive).

For `Nc1ccc(C(=O)/C=C/c2ccccc2)cc1`, the growth is 105% (inactive).

In the case of `O=C(/C(Cl)=N/O)c1ccc(-c2ccccc2)cc1`, the growth was 112% (inactive).

With `CC(C)c1ccc(Nc2n[nH]c(=S)s2)cc1`, the growth is 104% (inactive).

In the case of `NC(=S)N/N=C\c1nccc2c(N)cccc12`, the growth was 40.7% (inactive).

On to `COc1cc2c(c(OC)c1OC)-c1ccc(NCc3ccccc3)c(=O)cc1[C@@H](NC(C)=O)CC2`, for which the growth was 29.6% (inactive).

With `CCCCCCCCCCCCCCCCSC(=NCC)NCC`, the growth was 2% (active).

As to `CN(Cc1ccccc1)c1ccc(SC#N)cc1`, the growth is 68.9% (inactive).

In the case of `CC(=O)Nc1ccc(C(=O)CCl)cc1`, the growth was 60.6% (inactive).

Regarding `O=[N+]([O-])c1ccc(N2CCN(Cc3ccccc3)CC2)c2c1no[n+]2[O-]`, the growth is -50.2% (active).

With `CCOC(=O)NC(/C=C/c1ccccc1)NC(=O)OCC`, the growth is 109% (inactive).

Take `CCCCN(CCCC)CCCCCCCCCCO`: the growth is 93.4% (inactive).

For the compound `S=C1SCN(Cc2cccs2)CN1Cc1cccs1`, the growth is 94.4% (inactive).

Consider `CCOC(=O)/C(=C\c1ccc2ccccc2c1)P(=O)(OCC)OCC`, for which the growth is 62% (inactive).

For the compound `COc1ccc(C(Cn2ccnc2)Sc2ccc(Cl)c(Cl)c2)cc1` (stereo not given), the growth was 79.6% (inactive).

Turning to `O=[N+]([O-])/C(=C/c1ccccc1)c1ccccc1`, the growth is 99% (inactive).

In the case of `CCCCCCC1N=C(N)N=C(N)N1c1cccc(Cl)c1` (stereo not given), the growth was 43.9% (inactive).

Regarding `O=C1C=CC(=O)N1C1CCCCCCCCCCC1`, the growth is 89.5% (inactive).

`Cc1nc(Sc2nc3ccc([N+](=O)[O-])cc3s2)sc1C`: the growth was 36.4% (inactive).

As to `Fc1ccc(NCCS)cc1`, the growth was 102% (inactive).

In the case of `OCCOSCCO`, the growth is 102% (inactive).

For the compound `COc1cc(OC)c(/C=C/c2c3ccccc3cc[n+]2C)c(OC)c1`, the growth is 24.9% (inactive).

As to `CC(C)(C)c1ccc(O)c(Br)c1`, the growth is 101% (inactive).

On to `O=C/C=C/c1ccc([N+](=O)[O-])cc1`, for which the growth is 104% (inactive).

Take `COc1ccc2nc3cc(Cl)ccc3c(NCCCCCN3CCCCC3)c2c1`: the growth is -61% (active).

Consider `COc1cc(-c2ccc(-[n+]3nc(-c4ccc([N+](=O)[O-])cc4)nn3-c3ccc([N+](=O)[O-])cc3)c(OC)c2)ccc1-[n+]1nc(-c2ccc([N+](=O)[O-])cc2)nn1-c1ccc([N+](=O)[O-])cc1`, for which the growth was 53.9% (inactive).

On to `O=C1C=CC(=O)N1c1cc(Cl)c(Cl)cc1Cl`, for which the growth is 98.8% (inactive).

Consider `Nc1cccc2cccc([N+](=O)[O-])c12`, for which the growth was 94.8% (inactive).

For the compound `CCc1cnc2ccccc2c1/C=C/c1ccc(N(C)C)cc1`, the growth was 79.3% (inactive).

As for `O=[N+]([O-])c1ccc(C2N(Cc3ccc(Cl)cc3)CCN2Cc2ccc(Cl)cc2)cc1`, the growth was 102% (inactive).

For the compound `Oc1ccc2c(c1)CCc1ccccc1-2`, the growth is 90.9% (inactive).

As for `COc1cc(/C=C2\SC(=S)N(/C=C/c3nc4ccccc4[nH]c3=O)C2=O)cc(OC)c1OC`, the growth was 84.5% (inactive).

Take `CC(C)(C)CC(C)(C)c1ccc(OCCOCCSC(=N)N)cc1`: the growth was 33% (inactive).
